Six compounds from PubChem BioAssay can be followed below.

“And” between values parts separate entries of the source, which are not always exact repeats. Identical values can stand only once. For part of these data: Measured potencies and affinities stand elsewhere. The source made the active and inactive calls. Cut-off read from the data, not from the text of the source, unless noted: active = parasite load remaining mostly below about 12% (no sharp cut-off); inactive = mostly above about 10%.

A short description of experiment [1]: blockers of polyQ-driven CASP3 activation – cell-based (AID 1583). Conditions: polyglutamine-induced caspase-3 activation, cell assay; stronger effect = higher value;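 tested at 10 µM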.
A short description of experiment [2]: yeast 75Q aggregation reduction – 75Q-TubU reporter (AID 1593). Conditions: Yeast 75Q polyglutamine aggregation reporter.
Experiment [3] in a line: restoration of touch response, mutant HTT neurons – whole organism, C. elegans mechanosensory neurons, N-terminal huntingtin (AID 1599). Conditions: C. elegans polyQ-huntingtin mechanosensory neurons, stronger effect = higher value.
Experiment [4] in a line: blockers of cytochrome c efflux from mitochondria – biochemical, purified mitochondria (AID 1603).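 Note: mouse liver mitochondria challenged with calcium chloride; signal normalized to the plate average as 100%.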 Conditions: stronger effect = lower value.
Experiment [5] in a line: polyglutamine aggregate formation blockers (AID 1604). Conditions: polyglutamine-induced protein aggregation inhibition assay; stronger effect = higher value; tested at 2.5 µM.
Experiment [6] is described as follows: glutamate transport activators, MN-1 cells, MN-1 cell line (AID 1612).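 Note: tested at 1 µM final; 0% = mean of DMSO vehicle wells on each plate; positive means more glutamate uptake than control and negative means less.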 Conditions: MN-1 motor neuron cells, stronger effect = higher value.
Experiment [7] can be described thus: GFP-Q80 aggregate reduction, neuronal-like cells, cell-based, NGF-treated PC12, GFPQ80 (AID 1614).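 Note: lower means fewer inclusions and 0 means no inclusions at all.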 Conditions: PC12 NGF-treated GFP-polyQ80 inclusion reduction.
The nature of experiment [8]: 75Q-TubH aggregate inhibition, S. cerevisiae, yeast (AID 1616). Conditions: S. cerevisiae 75Q-TubH polyglutamine aggregation suppression; stronger effect = higher value.
Experiment [9] can be described thus: P. berghei load reduction in hepatocytes – cell-based, HepG2, luciferase luminescence, HepG2 viability, primary screen (AID 624349).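 Note: 100% = mean of DMSO negative control wells on the same plate.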 Conditions: P. berghei liver stage in HepG2, luciferase luminescence, concentration not given here; parasite load remaining: stronger effect = lower value; viability: measured here: HepG2 viability without parasites.
Experiment [10] can be described thus: EMT-state selective cytotoxicity in co-culture – imaging, PC-3E GFP, TEM4-18 mCherry, primary screen (AID 1345086;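 active = compounds killing one labelled cell type while sparing the other, by normalised counts and ratio limits, not self-fluorescent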;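 for all read-outs here: cells exposed to compound for 72 h before imaging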;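 for red/green cell ratio (normalised): normalised mesenchymal count divided by normalised epithelial count so high means epithelial killing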). Conditions: PC-3E GFP / TEM4-18 mCherry co-culture, imaging cell counts, at 1 µM; for red/green cell ratio (normalised): actives lie on both sides, counts scaled to control wells, 1 = unselective.
Experiment [11] can be described thus: viability loss with induced miR-34 in A549 – imaging, A549 dox-inducible miR-34, nuclei and caspase counts, primary screen (AID 1347080;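 active = compounds whose cell count with miR-34 switched on is under 0.7 times the count with it off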). Conditions: A549 miR-34 inducible, Hoechst nuclei count, 48 h.
[12] abbreviates: measured here: epithelial PC-3E GFP cell survival.
The mark [13] stands for this setting: measured here: mesenchymal TEM4-18 mCherry cell survival.
Where [14] appears, read: stronger effect = lower value, cell number ratio, induced over uninduced.
[15] abbreviates: measured here: relative caspase fold change +Dox/-Dox.
Where [16] appears, read: measured here: total cells with miR-34 induction, stronger effect = lower value.
Where [17] appears, read: measured here: total cells without miR-34 induction.

As for `NC(=O)c1cc[n+](CC2=C(C(=O)O)N3C(=O)C(NC(=O)C(c4ccccc4)S(=O)(=O)[O-])C3SC2)cc1` (configuration not stated), the inhibition (in general, the drop in the measured response relative to a control, in per cent) in experiment [1] is -4.99%. For the same compound, the score in experiment [2] was determined as 0.99. Besides, the rescue above control in experiment [3] was -3.36. Also, the cytochrome c release ratio in [4] stood at 0.92. Besides, the inhibition of aggregation in experiment [5] is 24.1%. The glutamate uptake change in experiment [6] is -27.4%. Also, in [7], the inclusion score was determined as 2. Besides, the aggregation suppression score in experiment [8] came to 1.42. Further, the parasite load remaining in [9] is 51% (inactive). The viability (in general, a per cent measure of how many cells are alive, often set against a control) in [9] is 86.8%. Besides, the red/green cell ratio (normalised) in experiment [10] is 0.99 (inactive). In addition, the normalised cell number in [10] (setting [12]) was 1.08; in [10] (setting [13]) it was 1.07. Moreover, the fold change is 0.877 (inactive) in [11] (setting [14]) and 3.65 in experiment [11] (setting [15]). Further, the cell count stood at 11600 in experiment [11] (setting [16]) and 13200 in experiment [11] (setting [17]).
As to `CC(=O)OCC(=O)[C@@]12OC3(CCCC3)O[C@@H]1CC1C3CCC4=CC(=O)C=C[C@]4(C)[C@@]3(F)[C@@H](O)C[C@@]12C` (some centres not stated), in [1], the inhibition came to 11.1%. The compound also registered a score in experiment [2] of 0.65. Besides, the rescue above control in [3] is -4.49. Moreover, in experiment [4], the cytochrome c release ratio turned out to be 0.91. Also, the inhibition of aggregation in experiment [5] worked out at 31.4%. Besides, in [6], the glutamate uptake change was 27.2%. For the same compound, the inclusion score in experiment [7] was found to be 2. In addition, in experiment [8], the aggregation suppression score was determined as 0.855. The parasite load remaining in experiment [9] is 189% (inactive) and 59% (inactive). Further, the viability in experiment [9] was 84% and 96.4%. Besides, the red/green cell ratio (normalised) in experiment [10] was 1.04 (inactive). Moreover, the normalised cell number in experiment [10] (setting [12]) came out at 1.4; in experiment [10] (setting [13]), 1.46. Also, the fold change in experiment [11] (setting [14]) is 0.917 (inactive); in experiment [11] (setting [15]) it was 2.86. For the same compound, the cell count in [11] (setting [16]) is 7510; in experiment [11] (setting [17]), 8190.
For the compound `CN1C2CC[C@@H]1CC(OC(=O)[C@H](CO)c1ccccc1)C2` (some centres not stated), the inhibition in [1] was found to be 10%. The compound also showed a score in experiment [2] of 1.23. This compound also yielded a rescue above control in experiment [3] of 0.71. Also, the cytochrome c release ratio in experiment [4] stood at 1.28. The inhibition of aggregation in [5] was found to be 89.7%. For the same compound, the glutamate uptake change in [6] was -13.3%. Further, the inclusion score in [7] is 2. Also, the aggregation suppression score in [8] stood at 1.46. The parasite load remaining in experiment [9] is 85.7% (inactive) and 75.8% (inactive). The viability in experiment [9] was 72.7% and 94.9%. The red/green cell ratio (normalised) in [10] is 0.96 (inactive). Besides, the normalised cell number was determined as 1.11 in experiment [10] (setting [12]) and 1.07 in experiment [10] (setting [13]). Besides, the fold change in experiment [11] (setting [14]) is 0.837 (inactive); in [11] (setting [15]) it was 0.536. Further, the cell count turned out to be 10500 in experiment [11] (setting [16]) and 12600 in [11] (setting [17]).
In the case of `CNC[C@@H](O)c1ccc(O)c(O)c1`, the inhibition in experiment [1] turned out to be 15.5%. For the same compound, in experiment [2], the score was determined as 1.46. The compound further had a rescue above control in experiment [3] of -0.75. For the same compound, the cytochrome c release ratio in experiment [4] was 0.7. The inhibition of aggregation in experiment [5] is 86.2%. The glutamate uptake change in experiment [6] is -6.16%. In addition, the inclusion score in experiment [7] is 1. In experiment [8], this compound had an aggregation suppression score of 1.31. In [9], the parasite load remaining was 51.9% (inactive) and 119% (inactive). The viability in experiment [9] is 72.9% and 92%. Moreover, the red/green cell ratio (normalised) in experiment [10] is 1.49 (inactive). In addition, the results for the normalised cell number in experiment [10] (setting [12]) and in experiment [10] (setting [13]) were 1.01 and 1.5, respectively. Moreover, the fold change in experiment [11] (setting [14]) is 0.901 (inactive); in [11] (setting [15]) it was 3.62. Moreover, the cell count in experiment [11] (setting [16]) turned out to be 11500; in experiment [11] (setting [17]), 12800.
With `CCC[C@@H]1C[C@@H](C(=O)N[C@H]([C@H]2O[C@H](SC)[C@H](O)[C@@H](O)[C@H]2O)[C@H](C)O)N(C)C1`, in [1], the inhibition came out at 3.68%. For the same compound, the score in [2] came out at 1.23. Moreover, the rescue above control in experiment [3] was 8.96. In addition, in [4], the cytochrome c release ratio worked out at 0.99. Further, the inhibition of aggregation in [5] came out at 67.6%. Moreover, the glutamate uptake change in experiment [6] was -19.8%. The inclusion score in experiment [7] was determined as 2. In addition, the aggregation suppression score in experiment [8] is 1.16. Further, the parasite load remaining in [9] is 81.5% (inactive) and 50.6% (inactive). In experiment [9], the viability was 72.6% and 86.3%. In experiment [10], the red/green cell ratio (normalised) is 1.04 (inactive). Further, the figures for the normalised cell number in experiment [10] (setting [12]) and in experiment [10] (setting [13]) were 1.09 and 1.13, respectively. The figures for the fold change in [11] (setting [14]) and in [11] (setting [15]) were 0.939 (inactive) and 2.92, respectively. Moreover, the cell count in experiment [11] (setting [16]) was found to be 11900; in [11] (setting [17]), 12700.
With `CN1C2CC(OC(=O)[C@H](CO)c3ccccc3)C[C@H]1[C@H]1OC21` (some centres not stated), in [1], the inhibition came to 15.1%. This compound also had a score in experiment [2] of 1.26. The same compound had a rescue above control in experiment [3] of 6.9. For the same compound, the cytochrome c release ratio in experiment [4] is 1.03. In addition, the inhibition of aggregation in experiment [5] was determined as 58.7%. Also, in [6], the glutamate uptake change was 1.71%. The inclusion score in experiment [7] came to 2. This compound also came in with an aggregation suppression score in [8] of 1.18. For the same compound, the parasite load remaining in experiment [9] is 98.3% (inactive) and 40.5% (inactive). The viability in [9] is 76.7% and 88.6%. Further, in [10], the red/green cell ratio (normalised) was 0.76 (inactive). In addition, the normalised cell number amounted to 1.11 in [10] (setting [12]) and 0.84 in experiment [10] (setting [13]). The fold change in experiment [11] (setting [14]) is 0.977 (inactive); in [11] (setting [15]) it was 3.37. The cell count is 11400 in [11] (setting [16]) and 11600 in experiment [11] (setting [17]).
